# Measurements taken from PubChem BioAssay.
# Tested on: Sam68 (KHDRBS1)
# Experiment: compounds binding KHDRBS1 protein – biochemical, small-molecule microarray, 635 nm fluorescence, primary screen (AID 1125);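 note: score merges 667 nm channel intensity with signal to noise over triplicate slides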
# Details: higher = more signal
row,Structure (SMILES),composite z-score
1,COc1ccc([Si](C)(C)[C@H]2[C@H](CCO)O[C@@]3(C(=O)N(Cc4ccccc4)c4ccc(N5C(=O)c6ccccc6Oc6ccccc65)cc43)[C@@H]2C)cc1,0.442
2,COCCOC(=O)N1C(=O)[C@@]2(c3cc(C#CC4=CCCCC4)ccc31)[C@H](C(=O)N1CCCCCCC1)[C@H]1C(=O)O[C@H](c3ccccc3)[C@H](c3ccccc3)N1[C@@H]2c1ccc(OCCO)cc1,0.865
3,CC(C)[C@H]1NC(=O)[C@@]23C(=O)N[C@@H](Cc4ccccc4)C2[C@H](C)[C@@]2(C)O[C@H]2C3/C=C/C/C=C\CNC(=O)[C@H](Cc2ccccc2)NC1=O (stereo partly drawn),1.29
4,CC(C)=CCCC(C)=CC(O)C1C=CC2C(=O)N(c3ccccc3)C(=O)C2N1Nc1ccccc1F (stereo not drawn),1.13
5,CC(C)C[C@@H]1NC(=O)CNC(=O)[C@@]23C(=O)N[C@@H](Cc4ccccc4)C2[C@H](C)[C@@]2(C)O[C@H]2C3/C=C/C/C=C\CNC1=O (stereo partly drawn),1.29
6,COC(=O)[C@@]1(Cc2ccc(F)cc2)[C@H]2c3cc(C(=O)N(C)C)n(Cc4ccc(O)c(OC)c4)c3C[C@H]2CN1C(=O)c1ccccc1,0.607
7,C=C(COC)C(=O)CC[C@@H](OC(=O)c1cccnc1)c1ccccc1OCCO,-0.356
8,CN(C)CCCNC(=O)[C@@H]1c2ccccc2C(=O)N(C2CCCCC2)[C@H]1c1ccc(CO)cc1,1.29
9,COc1cc(NN2C(C(O)c3ccc(I)cc3)C=CC3C(=O)N(c4ccccc4)C(=O)C32)cc(OC)c1OC (stereo not drawn),1.32
10,Cc1ccc([C@H]2C(C(=O)O)=C[C@@H](C(C)(C)C)N2S(=O)(=O)c2ccc(C)cc2)cc1,1.31
11,CC(C)OC(=O)CC(=O)CC(O)c1ccc([N+](=O)[O-])cc1 (stereo not drawn),0.543
12,NC(=O)N1C(=O)C2C(C1=O)C1C=C(CCCO)C2C(C2CC2)N1Cc1cccc(OC(F)(F)F)c1 (stereo not drawn),0.588
13,CC(CO)N1C(=O)[C@@H]2[C@H]3C(=O)OCC=C[C@H]3OC23C=CCN(c2ccc(Cl)cc2)C(=O)[C@@H]13 (stereo partly drawn),-0.598
14,NC(=O)[C@@H]1[C@H]2C(=O)O[C@H](c3ccccc3)[C@H](c3ccccc3)N2[C@H](c2ccc(OCCO)cc2)[C@@]12C(=O)Nc1ccc(C#CCCO)cc12,0.837
15,CCOC(=O)C[C@H]1[C@H](OC(=O)c2ccc(C(=O)c3ccccc3)cc2)[C@@H](NC(=O)CC(C)C)c2cc(OCCCO)ccc2N1C(=O)Cc1ccc(OC)cc1,0.698
16,COCCCNC(=O)[C@@]1(c2ccc([N+](=O)[O-])cc2)CC(=O)N(CC23CC4CC(CC(C4)C2)C3)[C@@H]1c1ccc(CO)cc1I,0.745
17,C=C(/C(=C/C[C@@H](OC(C)=O)c1ccc(CO)o1)c1cc(C(=O)OC)ccc1OC)C(C)C,0.561

# Tested on: Chordin-like protein 2 (CHRDL2)
# Experiment: compounds binding chordin-like 2 – biochemical, small-molecule microarray, 635 nm fluorescence, primary screen (AID 1126);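 note: printed compound slides probed with Chrdl2 protein at 4 µg/mL for 1 h at 4 C; score merges 667 nm emission intensity with signal to noise over three replicate slides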
# Details: fluorescence 635 nm, higher = more signal
row,Structure (SMILES),composite z-score
1,Cc1nc2cc(Br)ccc2c(=O)n1Cc1cccc(O)c1,1.04
2,C=C[C@@H](C)[C@H](O)c1ccc(OCCO)cc1,-0.49
3,C=CCN1C(=O)[C@]2(O[C@H](CCO)[C@@H]([Si](C)(C)c3ccc(OC)cc3)[C@@H]2C)c2cc(NC(=O)c3ccc(OC)cc3)ccc21,0.878
4,CCOC(=O)C[C@H]1[C@H](OC(=O)c2cc3ccccc3oc2=O)[C@@H](NC(=O)c2ccc3ccccc3c2)c2cc(OCCCO)ccc2N1C(=O)Cc1ccc(OC)cc1,0.453
5,COc1ccc(C#Cc2ccc3c(c2)[C@]2(C(=O)N3)[C@H](c3ccc(OCCO)cc3)N3[C@H](c4ccccc4)[C@H](c4ccccc4)OC(=O)[C@H]3[C@@H]2C(=O)N2CCc3cc(OC)c(OC)cc3C2)cc1,0.704
6,COC(=O)c1c2oc(c1C(=O)OC)C(=O)N1CCC[C@H]1Cn1nncc1CN(Cc1ccccc1)C(=O)N[C@H](CO)CC2,-0.581
7,COC(=O)C(CC#Cc1ccc2c(c1)[C@]1(C(=O)N2)[C@H](c2ccc(O)cc2)N2[C@H](c3ccccc3)[C@H](c3ccccc3)OC(=O)[C@H]2[C@@H]1C(=O)N1CCCCCCC1)C(=O)OC,1.13
8,C=C[C@H](C)[C@H](OC(=O)Nc1ccc(OC)cc1)c1ccc(OCCO)cc1,-1.18
9,[N-]=[N+]=NC[C@H](Cc1ccccc1)NC(=O)c1ccccc1,0.433
10,COc1ccc([Si](C)(C)[C@H]2[C@H](CC(=O)N3Cc4ccccc4C[C@H]3CO)O[C@@]3(C(=O)N(Cc4ccc(N5C(=O)c6cccc7cccc5c67)cc4)c4ccccc43)[C@@H]2C)cc1,1.13
11,COc1ccc([Si](C)(C)[C@H]2[C@H](CC(=O)N3CCC[C@H]3CO)O[C@@]3(C(=O)N(Cc4ccc(N5CCC5=O)cc4)c4ccccc43)[C@@H]2C)cc1,1.25
12,C=CCNC(=O)[C@H]1[C@@H]2C(=O)O[C@@H](c3ccccc3)[C@@H](c3ccccc3)N2[C@@H](c2ccc(OCCO)cc2)[C@]12C(=O)Nc1ccc(C#CCNC(N)=O)cc12,-0.269
13,C=CCC(OC(C)=O)[C@@H]1[C@@H](N(Cc2cccc3ccccc23)C(=O)Cc2ccc(F)cc2)c2cc(OCCCO)ccc2N1C(=O)c1ccc(-c2ccccc2)cc1 (stereo partly drawn),-0.335
14,CC1CC/C=C\[C@H]2OC34C=CCN(CCN5CCOCC5)C(=O)[C@H]3N(C(C)CO)C(=O)[C@@H]4C2C(=O)O1 (stereo partly drawn),-0.231
15,C=CCN1C(=O)[C@]2(O[C@H](CCO)[C@@H]([Si](C)(C)c3ccc(OC)cc3)[C@@H]2C)c2cc(N3C(=O)COc4ccccc43)ccc21,-0.153
16,CN(C)C(=O)[C@]1(CCS(=O)(=O)c2ccccc2)N=C(c2ccc(OCCCO)cc2)O[C@@H]1c1ccccc1,-0.0707
17,Cc1ccccc1C(O)C1C=CC2C(=O)NC(=O)C2N1Nc1ccc(Cl)cc1Cl (stereo not drawn),0.291
18,O=C1c2ccccc2[C@](Cc2ccccc2I)(C(=O)NC2CC2)[C@H](c2ccc(CO)cc2)N1Cc1ccccc1C(F)(F)F,-0.941

row,Structure (SMILES),composite z-score
1,Cc1ccc(C(C)CC(O)C2C=CC3C(=O)N(c4ccccc4)C(=O)C3N2Nc2ccc(C#N)cc2)o1 (stereo not drawn),-0.387
2,COc1ccc([Si](C)(C)[C@H]2[C@H](CCO)O[C@@]3(C(=O)N(Cc4ccccc4)c4ccc(N5C(=O)c6ccccc6Oc6ccccc65)cc43)[C@@H]2C)cc1,0.214
3,COCCOC(=O)N1C(=O)[C@@]2(c3cc(C#CC4=CCCCC4)ccc31)[C@H](C(=O)N1CCCCCCC1)[C@H]1C(=O)O[C@H](c3ccccc3)[C@H](c3ccccc3)N1[C@@H]2c1ccc(OCCO)cc1,0.652
4,CC(C)[C@H]1NC(=O)[C@@]23C(=O)N[C@@H](Cc4ccccc4)C2[C@H](C)[C@@]2(C)O[C@H]2C3/C=C/C/C=C\CNC(=O)[C@H](Cc2ccccc2)NC1=O (stereo partly drawn),0.908
5,CC(C)=CCCC(C)=CC(O)C1C=CC2C(=O)N(c3ccccc3)C(=O)C2N1Nc1ccccc1F (stereo not drawn),-0.308
6,CC(C)C[C@@H]1NC(=O)CNC(=O)[C@@]23C(=O)N[C@@H](Cc4ccccc4)C2[C@H](C)[C@@]2(C)O[C@H]2C3/C=C/C/C=C\CNC1=O (stereo partly drawn),0.764
7,COC(=O)[C@@]1(Cc2ccc(F)cc2)[C@H]2c3cc(C(=O)N(C)C)n(Cc4ccc(O)c(OC)c4)c3C[C@H]2CN1C(=O)c1ccccc1,-0.109
8,C=C(COC)C(=O)CC[C@@H](OC(=O)c1cccnc1)c1ccccc1OCCO,0.349
9,CN(C)CCCNC(=O)[C@@H]1c2ccccc2C(=O)N(C2CCCCC2)[C@H]1c1ccc(CO)cc1,1.06
10,COc1cc(NN2C(C(O)c3ccc(I)cc3)C=CC3C(=O)N(c4ccccc4)C(=O)C32)cc(OC)c1OC (stereo not drawn),-0.357
11,Cc1ccc([C@H]2C(C(=O)O)=C[C@@H](C(C)(C)C)N2S(=O)(=O)c2ccc(C)cc2)cc1,-0.202
12,CC(C)OC(=O)CC(=O)CC(O)c1ccc([N+](=O)[O-])cc1 (stereo not drawn),-1.23
13,NC(=O)N1C(=O)C2C(C1=O)C1C=C(CCCO)C2C(C2CC2)N1Cc1cccc(OC(F)(F)F)c1 (stereo not drawn),-0.489
14,CC(CO)N1C(=O)[C@@H]2[C@H]3C(=O)OCC=C[C@H]3OC23C=CCN(c2ccc(Cl)cc2)C(=O)[C@@H]13 (stereo partly drawn),-2.12
15,NC(=O)[C@@H]1[C@H]2C(=O)O[C@H](c3ccccc3)[C@H](c3ccccc3)N2[C@H](c2ccc(OCCO)cc2)[C@@]12C(=O)Nc1ccc(C#CCCO)cc12,-0.178
16,CCOC(=O)C[C@H]1[C@H](OC(=O)c2ccc(C(=O)c3ccccc3)cc2)[C@@H](NC(=O)CC(C)C)c2cc(OCCCO)ccc2N1C(=O)Cc1ccc(OC)cc1,-0.612
17,COCCCNC(=O)[C@@]1(c2ccc([N+](=O)[O-])cc2)CC(=O)N(CC23CC4CC(CC(C4)C2)C3)[C@@H]1c1ccc(CO)cc1I,-0.348
18,C=C(/C(=C/C[C@@H](OC(C)=O)c1ccc(CO)o1)c1cc(C(=O)OC)ccc1OC)C(C)C,0.0347
